Compound activity: PubChem, several laboratories
Only some compounds are listed: those with a hit (about 4.2% of all), similar ones and a draw of the others.
FBA Mtb inh – inhibitors of M. tuberculosis fructose-bisphosphate aldolase | inhibition, % at 1 µM | purified M. tuberculosis FBA, fluorescence read-out | 360,000 compounds, 2.3% hits | AID 588726 | P9WQA3;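 also: 0% = vehicle and 100% = reference inhibitor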
RecA splice inh – inhibitors of M. tuberculosis RecA intein splicing. P9WHJ3. cell-free RecA intein splicing, fluorescence. inhibition, % (test concentration not listed). 290,000 compounds, 0.75% hits; in the data active = inhibition above about 30%;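 also: 0% = vehicle wells and 100% = reference inhibitor control wells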
GDH-TPI counter-1 – inhibits GDH-TPI coupling enzymes, artifact for Mtb FBA screen | GDH-TPI coupled enzyme counterscreen, NADH absorbance | inhibition, % at 4.8 µM | 360,000 compounds, 1.2% hits | AID 588335; in the data active = inhibition above about 30%;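 also: 0% = DMSO wells and 100% = wells lacking the enzyme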
Mtb betalactam – beta-lactam sensitization of Mtb H37Rv. M. tuberculosis H37Rv growth with meropenem, percent inhibition. inhibition, % at 25 µM. 330,000 compounds, 0.27% hits. AID 434955; call rule not given here;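 also: growth measured after seven days incubation then overnight dye step; 0% = bacteria only wells and 100% = bacteria with antibiotic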
CCHFV vOTU inh – blocks the CCHF virus ovarian tumor domain protease; inhibition, % at 11.5 µM; 370,000 compounds, 0.55% hits; CCHFV vOTU protease, Pep-AMC fluorescence; in the data active = inhibition above about 30%; also: 0% = vehicle wells with enzyme and 100% = no enzyme wells
Mtb FBA inh conf – Mtb FBA inhibition, confirmed; shares compounds with FBA Mtb inh; purified M. tuberculosis FBA, fluorescence read-out; inhibition, % at 1 µM; 5,600 compounds, 78% hits; AID 651616;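 also: 0% = vehicle wells and 100% = reference inhibitor wells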
GDH-TPI counter-2 – inhibits GDH-TPI coupling enzymes, flagging Mtb FBA hits; shares compounds with FBA Mtb inh; GDH-TPI coupled enzyme counterscreen, fluorescence; inhibition, % at 1 µM; 5,600 compounds, 81% hits; in the data active = inhibition above about 10%
GDH-TPI DR – GDH-TPI dose response counter-screen for Mtb FBA | 170 compounds, 79% hits | IC50, µM | AID 652145 | shares compounds with FBA Mtb inh | GDH-TPI coupled enzyme assay, fluorescence, artifact counterscreen; call rule not given here
Numbers without * were called inactive; . = no result given; + = active, no number; ! = repeats disagree. Rule as the data show it, unless noted: active = inhibition above about 27%; inactive = the rest.

SMILES | FBA Mtb inh | RecA splice inh | GDH-TPI counter-1 | Mtb betalactam | CCHFV vOTU inh | Mtb FBA inh conf | GDH-TPI counter-2 | others
O=C(CCc1ccccc1)N[C@H]1C(=O)CCC[C@]12C(=O)N(Cc1ccccc1)c1ccccc12 | . | . | . | . | 0 | . | .
CCCCc1c(C)c2ccc(OCC(C)=O)cc2oc1=O | 72* | . | 3 | 62 | -21 | 3 | 6
CCCC1OC23CCCCC2C(C#N)(C(=N)O3)C1(C#N)C#N (stereo not given) | 37* | -190 | 1 | -2 | -23 | 15 | -2 | GDH-TPI DR=>10
CC(=O)c1ccc([C@H](O)[C@H](C)C(=O)N(C)c2ccccc2)cc1 | . | . | . | . | 0 | . | .
CC(=O)Nc1cncc(-c2cnn(CC(C)C)c2)n1 | 61* | . | 25 | . | -46 | 50* | 51*
CN1C(=O)c2cc(NS(C)(=O)=O)ccc2OC[C@H]2O[C@@H](CC(=O)NCc3ccc(-c4ccccc4)cc3)CC[C@@H]21 | . | . | . | . | -9 | . | .
Cc1c(O)ccc2c(CC(=O)N[C@@H](Cc3ccc(O)cc3)C(=O)O)cc(=O)oc12 | 94* | -100 | 21 | 0 | -103 | 15 | 2 | GDH-TPI DR=1.8*
O=c1c2c(nc3cc(-c4ccccc4)[nH]n13)CCC2 | 44* | 1 | 6 | 16 | -3 | 111* | 98*
CCN1CCN(Cc2ccc(NC(=O)c3ccc(C)c(NC(=O)c4cccc5[nH]ccc45)c3)cc2C(F)(F)F)CC1 | 30*! | 5 | -10 | 38 | -8 | + | +
O=C(Nc1ccc2oc(-c3ccccc3F)nc2c1)c1ncn[nH]1 | 37* | 2 | 13 | 95 | 8 | 158* | 143*
N#CCC(=O)Nc1ccccc1C(=O)O | 2 | 1 | 6 | 2 | 10 | . | .
O=C1OC(c2ccc([N+](=O)[O-])cc2)=N/C1=C/N1CC2CC(C1)c1cccc(=O)n1C2 (stereo not given) | 0 | -1 | 21 | -1 | 8 | . | .
c1ccc2c(c1)ccc1[nH]c3c(c12)CCCC3 | 43* | . | 11 | . | -19 | 75* | 69*
CCc1cc(=O)oc2cc(OCC(=O)N3CCC[C@H]3C(=O)O)ccc12 | 35* | . | 15 | -4 | -5 | + | +
CC(C)N(C(=O)[C@H]1C[C@H](CC(=O)NCCc2ccccn2)C(=O)N2CCc3c([nH]c4cc(-c5ccco5)ccc34)[C@]12C)C(C)C | 22 | . | 3 | . | -41 | . | .
CCCOC(=O)Nc1nc2ccccc2o1 | 1 | . | 10 | 24 | -1 | . | .
Cc1ccnn1-c1ccc(C(=O)NCc2ccccc2CN2CCOCC2)cc1 | 58* | . | 4 | -9 | 8 | + | +
Cc1ccc(-c2ccc(CO)o2)cc1N | 30* | -1 | 6 | -4 | -9 | 187* | 121*
COc1ccc(-c2nc3ccc(N4CCN(C)CC4)cc3c(=O)[nH]2)cc1 | 32* | -12 | 18 | 2 | -28 | 3 | 3
CCCNS(=O)(=O)c1cccc(C(=O)OCc2cc(=O)oc3cc(OC)ccc23)c1 | 38* | -1 | 11 | 2 | -16 | 76* | 59*
CC1=CC(=Nc2c(C)n(C)n(-c3ccccc3)c2=O)C=C(C)C1=O | 23 | -6 | 15 | 1 | 1 | . | .
CCOC(=O)c1sc2nc(C)nc(NCc3ccc(F)cc3)c2c1C | 41* | 1 | 15 | 7 | -9 | 44* | 46*
CC(C)Cn1cnc2c(c(-c3ccccc3)c(-c3ccccc3)n2Cc2ccco2)c1=N | 2 | 19 | 10 | 100 | 12 | . | .
CCCCN(CC)c1nc(N)c2c(N)nc(OCC)cc2c1C#N | 5 | 2 | 0 | 88 | 19 | . | .
COc1ccc2cc3cc(C(=O)Nc4ccccc4N4CCN(C)CC4)oc3nc2c1 | 1 | 0 | 22 | 98 | -9 | . | .
CCCNC(=O)c1c(N)n(-c2cccc(OC)c2)c2nc3ccccc3nc12 | 68* | -413 | 13 | 4 | -35 | -6 | -4
